Results published in PubChem BioAssay (NCATS).
Results filed as inconclusive are left out. Where a call stands in place of a potency, no number is given. Values without a mark were called inactive. The source made the active and inactive calls. The call rests on the fitted dose curve; in most records, active means well fitted curve in the direction sought with a large enough effect; inconclusive means small, poorly fitted or top-dose-only effect, or another doubt; inactive means no such curve, though single readings can be large; an effect the other way counts as inactive or inconclusive.

Experiments:
[1] = target: ATP-dependent 6-phosphofructokinase (Trypanosoma brucei brucei) (UniProt O15648); test: qHTS Assay to Find Inhibitors of T. brucei phosphofructokinase: hit validation (AID 492961);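 further: luminescence reports ADP formed as PFK phosphorylates fructose-6-phosphate with ATP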
Method in brief: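 Reaction: 0.1 M triethanolamine pH 8.0, 5 mM MgCl2, F6P 0.5 mM, ATP 0.1 mM, PFK 1.25 nM, 45 min RT. Read-out: ADP-Glo luminescence. Analysis: concentration-response fits, classed by r2 and efficacy.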

[2] = qHTS profiling for inhibitors of Plasmodium falciparum proliferation (AID 504749); further: potency means the concentration at half of the fitted maximal effect; on all read-outs here: nearly all actives have a fitted effect of over 60% in size; details: P. falciparum in erythrocytes, SYBR Green DNA, 72 h; for activity, negative = inhibition: at 28.7 µM (top of the series)
Method in brief: (§1)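 Fluorescence of SYBR Green-bound parasite DNA, read at 485/535 nm, served as the growth measure. Infected erythrocytes were cultured with compound 72 h; artemisinin (0.29 uM) and DMSO wells defined the normalization range.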

3D7 = test: as above; details: P. falciparum in erythrocytes, SYBR Green DNA, 72 h; series mostly up to 28.7 µM
Method in brief: as §1

AA1029 = test: as above; details: P. falciparum in erythrocytes, SYBR Green DNA, 72 h; series mostly up to 28.7 µM
Method in brief: as §1

AS120 = test: as above; details: P. falciparum in erythrocytes, SYBR Green DNA, 72 h; series mostly up to 28.7 µM
Method in brief: as §1

ATS189 = test: as above; details: P. falciparum in erythrocytes, SYBR Green DNA, 72 h; series mostly up to 28.7 µM
Method in brief: as §1

CP185 = test: as above; details: P. falciparum in erythrocytes, SYBR Green DNA, 72 h; series mostly up to 28.7 µM
Method in brief: as §1

CP191 = test: as above; details: P. falciparum in erythrocytes, SYBR Green DNA, 72 h; series mostly up to 28.7 µM
Method in brief: as §1

CP194 = test: as above; details: P. falciparum in erythrocytes, SYBR Green DNA, 72 h; series mostly up to 28.7 µM
Method in brief: as §1

CP217 = test: as above; details: P. falciparum in erythrocytes, SYBR Green DNA, 72 h; series mostly up to 28.7 µM
Method in brief: as §1

CP237 = test: as above; details: P. falciparum in erythrocytes, SYBR Green DNA, 72 h; series mostly up to 28.7 µM
Method in brief: as §1

CP238 = test: as above; details: P. falciparum in erythrocytes, SYBR Green DNA, 72 h; series mostly up to 28.7 µM
Method in brief: as §1

CP252 = test: as above; details: P. falciparum in erythrocytes, SYBR Green DNA, 72 h; series mostly up to 28.7 µM
Method in brief: as §1

CP265 = test: as above; details: P. falciparum in erythrocytes, SYBR Green DNA, 72 h; series mostly up to 28.7 µM
Method in brief: as §1

CP286 = test: as above; details: P. falciparum in erythrocytes, SYBR Green DNA, 72 h; series mostly up to 28.7 µM
Method in brief: as §1

DFO2036 = test: as above; details: P. falciparum in erythrocytes, SYBR Green DNA, 72 h; series mostly up to 28.7 µM
Method in brief: as §1

DIV30 = test: as above; details: P. falciparum in erythrocytes, SYBR Green DNA, 72 h; series mostly up to 28.7 µM
Method in brief: as §1

Dd2 = test: as above; details: P. falciparum in erythrocytes, SYBR Green DNA, 72 h; series mostly up to 28.7 µM
Method in brief: as §1

N140 = test: as above; details: P. falciparum in erythrocytes, SYBR Green DNA, 72 h; series mostly up to 28.7 µM
Method in brief: as §1

P94_40 = test: as above; details: P. falciparum in erythrocytes, SYBR Green DNA, 72 h; series mostly up to 28.7 µM
Method in brief: as §1

ATP-dependent 6-phosphofructokinase (Trypanosoma brucei brucei), sequence (O15648 whole entry, looked up): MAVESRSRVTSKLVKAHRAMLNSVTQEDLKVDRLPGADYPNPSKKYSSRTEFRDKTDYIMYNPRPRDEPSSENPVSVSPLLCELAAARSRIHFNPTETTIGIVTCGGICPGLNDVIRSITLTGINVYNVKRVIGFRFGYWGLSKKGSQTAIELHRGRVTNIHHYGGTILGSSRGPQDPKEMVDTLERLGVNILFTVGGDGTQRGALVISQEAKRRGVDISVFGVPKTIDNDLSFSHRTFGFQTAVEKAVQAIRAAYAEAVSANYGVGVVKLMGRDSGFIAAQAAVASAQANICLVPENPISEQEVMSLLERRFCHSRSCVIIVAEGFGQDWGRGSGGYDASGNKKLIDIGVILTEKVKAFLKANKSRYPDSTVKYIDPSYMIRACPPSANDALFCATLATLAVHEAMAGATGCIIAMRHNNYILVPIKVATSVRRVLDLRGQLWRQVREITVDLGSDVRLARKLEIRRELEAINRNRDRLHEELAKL

SMILES: CC(=O)OCC(=O)[C@@]1(O)CCC2C3C[C@H](C)C4=CC(=O)C=CC4(C)C3C(O)CC21C (some centres not stated)
- Potency [1]: inactive
- activity, negative = inhibition ([2]; parasite line A): 2.49%
- activity, negative = inhibition ([2]; parasite line B): 4.17%
- Potency (3D7): inactive
- Potency (AA1029): inactive
- Potency (AS120): inactive
- Potency (ATS189): inactive
- Potency (CP185): inactive
- Potency (CP191): inactive
- Potency (CP194): inactive
- Potency (CP217): inactive
- Potency (CP237): inactive
- Potency (CP238): inactive
- Potency (CP252): inactive
- Potency (CP265): inactive
- Potency (CP286): inactive
- Potency (DFO2036): inactive
- Potency (DIV30): inactive
- Potency (Dd2): inactive
- Potency (N140): inactive
- Potency (P94_40): inactive

SMILES: CC1C(=O)C(=O)C=CN1C (configuration not stated)
- Potency [1]: inactive
- activity, negative = inhibition ([2]; parasite line A): 3.53%
- activity, negative = inhibition ([2]; parasite line B): 9.14%
- Potency (3D7): inactive
- Potency (AA1029): inactive
- Potency (AS120): inactive
- Potency (ATS189): inactive
- Potency (CP185): inactive
- Potency (CP191): inactive
- Potency (CP194): inactive
- Potency (CP217): inactive
- Potency (CP237): inactive
- Potency (CP238): inactive
- Potency (CP252): inactive
- Potency (CP265): inactive
- Potency (CP286): inactive
- Potency (DFO2036): inactive
- Potency (DIV30): inactive
- Potency (Dd2): inactive
- Potency (N140): inactive
- Potency (P94_40): inactive

SMILES: Nc1nc(F)nc2c1ncn2[C@@H]1O[C@H](CO)[C@@H](O)[C@H]1O
- Potency [1]: inactive
- activity, negative = inhibition ([2]; parasite line A): 9.43%
- activity, negative = inhibition ([2]; parasite line B): 14.2%
- Potency (3D7): inactive
- Potency (AA1029): inactive
- Potency (AS120): inactive
- Potency (ATS189): inactive
- Potency (CP185): inactive
- Potency (CP191): inactive
- Potency (CP194): inactive
- Potency (CP217): inactive
- Potency (CP237): inactive
- Potency (CP238): inactive
- Potency (CP252): inactive
- Potency (CP265): inactive
- Potency (CP286): inactive
- Potency (DFO2036): inactive
- Potency (DIV30): inactive
- Potency (Dd2): inactive
- Potency (N140): inactive
- Potency (P94_40): inactive

SMILES: CO/N=C(/C(=O)N[C@@H]1C(=O)N2C(C(=O)O)=C(CSC(=O)c3ccco3)CSC12)c1csc(N)n1 (some centres not stated)
- Potency [1]: inactive
- activity, negative = inhibition ([2]; parasite line A): 2.76%
- activity, negative = inhibition ([2]; parasite line B): 0.141%
- Potency (3D7): inactive
- Potency (AA1029): inactive
- Potency (AS120): inactive
- Potency (ATS189): inactive
- Potency (CP185): inactive
- Potency (CP191): inactive
- Potency (CP194): inactive
- Potency (CP217): inactive
- Potency (CP237): inactive
- Potency (CP238): inactive
- Potency (CP252): inactive
- Potency (CP265): inactive
- Potency (CP286): inactive
- Potency (DFO2036): inactive
- Potency (DIV30): inactive
- Potency (Dd2): inactive
- Potency (N140): inactive
- Potency (P94_40): inactive

SMILES: OCC(CO)NC1C[C@](O)(CO)[C@@H](O)[C@H](O)[C@H]1O (some centres not stated)
- Potency [1]: inactive
- activity, negative = inhibition ([2]; parasite line A): 8.78%
- activity, negative = inhibition ([2]; parasite line B): 9.25%
- Potency (3D7): inactive
- Potency (AA1029): inactive
- Potency (AS120): inactive
- Potency (ATS189): inactive
- Potency (CP185): inactive
- Potency (CP191): inactive
- Potency (CP194): inactive
- Potency (CP217): inactive
- Potency (CP237): inactive
- Potency (CP238): inactive
- Potency (CP252): inactive
- Potency (CP265): inactive
- Potency (CP286): inactive
- Potency (DFO2036): inactive
- Potency (DIV30): inactive
- Potency (Dd2): inactive
- Potency (N140): inactive
- Potency (P94_40): inactive

SMILES: CN1[C@@H]2CC[C@@H]1CC(OC(=O)[C@H](CO)c1ccccc1)C2 (some centres not stated)
- Potency [1]: inactive
- activity, negative = inhibition ([2]; parasite line A): 1.09%
- activity, negative = inhibition ([2]; parasite line B): 2.23%
- Potency (3D7): inactive
- Potency (AA1029): inactive
- Potency (AS120): inactive
- Potency (ATS189): inactive
- Potency (CP185): inactive
- Potency (CP191): inactive
- Potency (CP194): inactive
- Potency (CP217): inactive
- Potency (CP237): inactive
- Potency (CP238): inactive
- Potency (CP252): inactive
- Potency (CP265): inactive
- Potency (CP286): inactive
- Potency (DFO2036): inactive
- Potency (DIV30): inactive
- Potency (Dd2): inactive
- Potency (N140): inactive
- Potency (P94_40): inactive

SMILES: C[C@]12C=CC(=O)N[C@@H]1CC[C@@H]1C2CC[C@]2(C)C(C(=O)Nc3cc(C(F)(F)F)ccc3C(F)(F)F)CC[C@@H]12 (some centres not stated)
- Potency [1]: inactive
- activity, negative = inhibition ([2]; parasite line A): -5.45%
- Potency ([2]; parasite line B): 11.2 µM (active)
- Potency (3D7): 5.62 µM (active)
- Potency (AA1029): inactive
- Potency (AS120): inactive
- Potency (ATS189): inactive
- Potency (CP185): inactive
- Potency (CP191): inactive
- Potency (CP194): inactive
- Potency (CP217): inactive
- Potency (CP237): 5.01 µM (active)
- Potency (CP238): inactive
- Potency (CP252): inactive
- Potency (CP265): inactive
- Potency (CP286): 6.31 µM (active)
- Potency (DFO2036): inactive
- Potency (DIV30): inactive
- Potency (Dd2): inactive
- Potency (N140): inactive
- Potency (P94_40): inactive
